Results from the supplement of paper PMC10981050.
“And” between values parts separate entries of the source, which are not always exact repeats. Identical values can stand only once. Counter-ions that a name gives are not always drawn.

How the values were obtained:
Assay in all cases: cell viability relative to vehicle control; higher = less cytotoxic
Details in all cases: 10 µM
K562 = test system: K562
Procedure, shortened: (§1)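 Screening covered the Selleck bioactive, kinase and epigenetic probe libraries, less identity-inconsistent compounds, on CRISPR-edited mutant clones and isogenic wild-type clones of four leukaemia lines. Cells, at 2000 per well in 50 µL medium, received a single 10 µM acoustically dispensed dose. After 48 h the supernatant was removed and CellTiter-Glo luminescence was read. Viability was analysed in Genedata Screener as percent of the on-plate vehicle control.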

MARIMO = test system: MARIMO
Procedure, shortened: as §1

MOLM14 = test system: MOLM14
Procedure, shortened: as §1

OCI-AML2 = test system: OCI-AML2
Procedure, shortened: as §1

Row | SMILES | cell viability (K562; SRSF2 genotype: SRSF2 P95H/wt) | cell viability (K562; SRSF2 genotype: SRSF2 wt/wt) [%] | cell viability (MARIMO; SRSF2 genotype: SRSF2 P95H/wt) [%] | cell viability (MARIMO; SRSF2 genotype: SRSF2 wt/wt) [%] | cell viability (MOLM14; SRSF2 genotype: SRSF2 P95H/wt) [%] | cell viability (MOLM14; SRSF2 genotype: SRSF2 wt/wt) [%] | cell viability (OCI-AML2; SRSF2 genotype: P95H/wt) [%] | cell viability (OCI-AML2; SRSF2 genotype: wt/wt) [%]
1 | Cc1cc(Nc2ccc(NC(=O)c3ccc(Nc4ccnc5ccccc45)cc3)cc2)nc(N)n1 | 1.14% and 0.97% | 2.69 | 0.48 | 0.36 | 0.33 | 0.25 | 0.22 | 0.27
2 | C[C@@H]1[C@H]2c3cc4c(cc3O[C@@]35OCOC3=CC(=O)[C@H](C[C@H]1C)[C@@H]25)OCO4 [Sauchinone] | 92.2% and 99.5% | 100 | 87.5 | 92.9 | 55.1 | 94.9 | 87.6 | 86.8
3 | CNC[C@@H](O)c1ccc(O)c(O)c1 [L-Adrenaline (Epinephrine)] | 101% and 90% | 96.3 | 104 | 101 | 87.9 | 99.3 | 115 | 104
4 | CCc1nc(-c2cccc(C)c2)c(-c2ccnc(NC(=O)c3ccccc3)c2)s1 | 75.8% and 73% | 66.3 | 72.3 | 64 | 76.5 | 86.7 | 83.7 | 76.5
5 | Cc1nc(Nc2ccc(F)cc2)nc(N2CCc3ccccc3C2C)c1C (stereo not given) [Revaprazan Hydrochloride] | 66.5% and 73.7% | 68.7 | 67.6 | 56.4 | 63.3 | 72.5 | 75 | 67.2
6 | CC(O)COCC1OC2OC3C(COCC(C)O)OC(OC4C(COCC(C)O)OC(OC5C(COCC(C)O)OC(OC6C(COCC(C)O)OC(OC7C(COCC(C)O)OC(OC8C(COCC(C)O)OC(OC1C(O)C2O)C(O)C8O)C(O)C7O)C(O)C6O)C(O)C5O)C(O)C4O)C(O)C3O (stereo not given) | 100% and 108% | 109 | 105 | 112 | 106 | 108 | 108 | 95.8
7 | O=C1c2ccc(Nc3ccc(F)cc3F)cc2CCc2ccc(OC[C@H](O)CO)cc21 [Skepinone-L] | 84.7% and 79.7% | 77.7 | 91.7 | 100 | 104 | 102 | 77.2 | 73.7
8 | O=C(O)CCN1C(=O)/C(=C/c2ccc(-c3ccc([N+](=O)[O-])cc3)o2)SC1=S | 104% and 106% | 111 | 100 | 98.5 | 93.3 | 101 | 103 | 109
9 | c1ccc2c(c1)CCCC2C1=NCCN1 (stereo not given) [Tetrahydrozoline HCl] | 101% and 92.1% | 92.9 | 92.1 | 97.2 | 79.5 | 90.7 | 87.8 | 93.8
10 | CC(C)=C[C@H]1C[C@](C)(O)[C@@H]2[C@H]3CC[C@@H]4[C@@]5(C)CC[C@H](O[C@@H]6OC[C@H](O)[C@H](O[C@@H]7O[C@H](CO)[C@@H](O)[C@H](O)[C@H]7O[C@@H]7OC[C@@H](O)[C@H](O)[C@H]7O)[C@H]6O[C@@H]6O[C@@H](C)[C@H](O)[C@@H](O)[C@H]6O)C(C)(C)[C@@H]5CC[C@@]4(C)[C@@]34CO[C@@]2(C4)O1 [Jujuboside B] | 117% and 106% | 102 | 108 | 113 | 107 | 106 | 97.2 | 108
11 | NC1=N[C@@](c2cccc(-c3cncnc3)c2)(c2ccnc(C(F)F)c2)c2cccc(F)c21 | 76.9% and 74.8% | 81.4 | 80.1 | 95.2 | 85.7 | 84.1 | 71.1 | 71.3
12 | CC(=C(CCOC(=O)C(C)C)SSC(CCOC(=O)C(C)C)=C(C)N(C=O)Cc1cnc(C)nc1N)N(C=O)Cc1cnc(C)nc1N (stereo in doubt) [Sulbutiamine] | 99% and 93.5% | 93.6 | 84.7 | 95.4 | 84.2 | 90.8 | 84.7 | 93.6
13 | CN(C)C(=S)NN=C(c1ccccn1)c1ccccn1 | 30% and 40.3% | 30.9 | 11.5 | 20.1 | 1.77 | 0.87 | 10.9 | 10.6
14 | O=c1ccc2ccc(O)cc2[nH]1 [7-Hydroxycarbostyril] | 95.8% and 92.9% | 101 | 95.4 | 101 | 95 | 101 | 91.2 | 107
15 | O=C(O)c1ccc2c(c1)nc(Nc1cccc(Cl)c1)c1ccncc12 [cx-4945 (Silmitasertib)] | 49.9% and 60.1% | 63.7 | 49.7 | 47.3 | 26.9 | 34 | 5.84 | 22.2
16 | CC(COc1ccccc1)N(CCCl)Cc1ccccc1 (stereo not given) [Phenoxybenzamine HCl] | 66.1% and 73.8% | 63.2 | 67.3 | 72.5 | 57.5 | 62.7 | 54.4 | 62.1
17 | CCCCc1ccc(O)cc1O [4-Butylresorcinol] | 99.6% and 85.8% | 91.2 | 90.6 | 102 | 86.5 | 93.8 | 85.7 | 88.9
18 | CCCCNc1ncc(-c2ccc(CN3CCOCC3)cn2)c(NC2CCC(O)CC2)n1 (stereo not given) | 70.7% and 94.8% | 88 | 60.7 | 62.3 | 7.3 | 4.78 | 16.1 | 22.9
19 | CC(C)C(NC(=O)c1ccc2ccccc2n1)C(=O)NC(CC(=O)O)C(=O)COc1c(F)cccc1F (stereo not given) | 104% and 106% | 97.3 | 100 | 110 | 104 | 99.8 | 100 | 101
20 | CN(C)CC(c1ccc(O)cc1)C1(O)CCCCC1 (stereo not given) [Desvenlafaxine Succinate] | 96.4% and 90.5% | 101 | 98.4 | 103 | 98.4 | 100 | 100 | 90

Row | SMILES | cell viability (K562; SRSF2 genotype: SRSF2 P95H/wt) | cell viability (K562; SRSF2 genotype: SRSF2 wt/wt) [%] | cell viability (MARIMO; SRSF2 genotype: SRSF2 P95H/wt) [%] | cell viability (MARIMO; SRSF2 genotype: SRSF2 wt/wt) [%] | cell viability (MOLM14; SRSF2 genotype: SRSF2 P95H/wt) [%] | cell viability (MOLM14; SRSF2 genotype: SRSF2 wt/wt) [%] | cell viability (OCI-AML2; SRSF2 genotype: P95H/wt) [%] | cell viability (OCI-AML2; SRSF2 genotype: wt/wt) [%]
21 | CCN(CC)Cc1ccc2cc(COC(=O)Nc3ccc(C(=O)NO)cc3)ccc2c1 [ITF2357 (Givinostat)] | 1.36% and 7.22% | 1.85 | 4.74 | 9.63 | 0.81 | 0.55 | 1.72 | 3.52
22 | NC(=O)C1CCCc2c1[nH]c1ccc(Cl)cc21 (stereo not given) | 97% and 96% | 105 | 89 | 102 | 96 | 99.6 | 91.2 | 92.2
23 | CCCOC(C(=O)OC1CCN(C)CC1)(c1ccccc1)c1ccccc1 [Propiverine hydrochloride] | 80.6% and 87.8% | 88.2 | 68.5 | 79.1 | 75.2 | 85.2 | 72.1 | 64.2
24 | COc1ccc2c(c1O)-c1c(O)c(OC)cc3c1[C@H](C2)[N+](C)(C)CC3 [Magnoflorine] | 97.9% and 97.3% | 101 | 98 | 105 | 99.3 | 100 | 103 | 107
25 | CC1(C)S[C@@H]2[C@H](NC(=O)[C@H](N)c3ccc(O)cc3)C(=O)N2[C@H]1C(=O)O [Amoxicillin sodium (Amox)] | 99.4% and 102% | 105 | 105 | 109 | 96 | 103 | 105 | 93.4
26 | O=c1n(CCCN2CCN(c3cccc(Cl)c3)CC2)nc2ccccn12 [Trazodone hydrochloride (Desyrel)] | 102% and 99.9% | 103 | 105 | 109 | 106 | 102 | 106 | 104
27 | COC(=O)C1=C(C)NC(C)=C(C(=O)OC(C)C)C1c1cccc2nonc12 (stereo not given) [Isradipine (Dynacirc)] | 95.3% and 96.5% | 97.3 | 99.4 | 103 | 101 | 100 | 93.2 | 99.5
28 | CCCCCCC1CCC(=O)O1 (stereo not given) | 96.5% and 97.2% | 97.8 | 97.3 | 101 | 103 | 102 | 96.3 | 106
29 | Cc1ccccc1C(=O)Nc1ccc(C(=O)N2CCCC(N(C)C)c3ccccc32)cc1 (stereo not given) [Mozavaptan] | 93.3% and 90.1% | 85 | 88.9 | 93.2 | 97.1 | 102 | 95.5 | 97.1
30 | Cc1ccc(C(=O)O)c(O)c1 [4-Methylsalicylic acid] | 107% and 102% | 103 | 108 | 111 | 99.7 | 109 | 99.3 | 95.5
31 | Cc1ccnc2c1NC(=O)c1cccnc1N2C1CC1 [Nevirapine (Viramune)] | 101% and 89.6% | 95.5 | 93.3 | 99.3 | 89.9 | 0.15 | 91.6 | 104
32 | Cc1cc(C(C)Nc2ccccc2)c2nc(N3CCOCC3)cc(=O)n2c1 (stereo not given) | 92.6% and 97.6% | 93.3 | 90.7 | 90.4 | 70.9 | 69 | 73.4 | 76.6
33 | CCOc1ccccc1OCCN[C@H](C)Cc1ccc(OC)c(S(N)(=O)=O)c1 [Tamsulosin] | 100% and 96% | 90.7 | 85.2 | 103 | 97.5 | 98 | 87.4 | 105
34 | Oc1ccc(OC2CCCCO2)cc1 (stereo not given) [Deoxyarbutin] | 104% and 99.3% | 105 | 84.6 | 93.3 | 83.3 | 81.9 | 87.4 | 83.2
35 | CN(C)CCOC(c1ccccc1)c1ccccc1 [Diphenhydramine HCl (Benadryl)] | 91.2% and 88.2% | 85.9 | 76.8 | 91.7 | 88.3 | 85.8 | 87.8 | 92.3
36 | Cc1ccc(C(=O)Nc2cccc(C(F)(F)F)c2)cc1Nc1nc(-c2cccnc2)nc2c1cnn2C | 65.9% and 77.9% | 64.2 | 46.1 | 60.5 | 91 | 110 | 87 | 82.7
37 | CN1C(N)=N[C@](C)(c2cc(NC(=O)c3ccc(F)cn3)ccc2F)CS1(=O)=O [Verubecestat (MK-8931) Trifluoroacetat] | 97.5% and 98.8% | 96.9 | 98.1 | 108 | 95.8 | 102 | 99.8 | 107
38 | CC1(C)CCC(C)(C)c2cc(NC(=O)c3ccc(C(=O)O)cc3)ccc21 [Tamibarotene] | 94.1% and 91.6% | 90.8 | 93.1 | 99.2 | 88.8 | 98.3 | 37.4 | 61.5
39 | CN(CCNc1ccnc2cc(Cl)ccc12)CCNc1ccnc2cc(Cl)ccc12 | 17.1% and 23.8% | 18.8 | 19.4 | 11.8 | 0.51 | 0.43 | 0.35 | 0.6
40 | CC[N+](CC)(CC)CCOc1cccc(OCC[N+](CC)(CC)CC)c1OCC[N+](CC)(CC)CC [Gallamine triethiodide (Flaxedil)] | 96% and 97.9% | 91.8 | 101 | 96.8 | 101 | 99.5 | 99 | 95.4
